# Test results taken from PubChem BioAssay.
# A number with no mark means an inactive call. No rule for the calls is given here.
# System: Aerobactin synthetase IucA (Klebsiella pneumoniae, hypervirulent)
# Assay: biochemical IucA inhibition screen of LOPAC library by absorbance (AID 1346212);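 also: 100% = no compound wells and 0% = no enzyme wells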
# Settings: IucA enzyme assay, absorbance (OD) readout; active compounds read low;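 tested at 8 µM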
row,SMILES,remaining activity
1,NCCCCCCCCCCN,104%
2,CCCCCC[C@@H]([C@@H](C)O)n1cnc2c(N)ncnc21,99.4%
3,Cc1ccccc1/C=C/C1=NCCN1,120%
4,NC1=NCC2c3ccccc3Cc3ccccc3N12 (configuration not stated),91.6%
5,C[N+]1(C)[C@@H]2CC(OC(=O)[C@H](CO)c3ccccc3)C[C@H]1[C@@H]1O[C@@H]12 (some centres not stated),112%
6,CNCCCC1c2ccccc2C=Cc2ccccc21,101%
7,Nc1ccc(CCNc2ncnc3c2ncn3C2OC(CO)C(O)C2O)cc1 (configuration not stated),124%
8,O=C1N(c2ccccc2)c2ccccc2C1(Cc1ccncc1)Cc1ccncc1,114%
9,CCN1CCC[C@H]1CNC(=O)c1c(O)c(Cl)cc(Cl)c1OC,98.9%
10,COc1cc(CC(=O)O)ccc1O,83.1%
11,Cc1nc2sccn2c(=O)c1CCN1CCC(=C(c2ccccc2)c2ccc(F)cc2)CC1,123%
12,N#Cc1cc([N+](=O)[O-])c2sc(C(N)=O)[n+]([O-])c2c1,106%
13,OC(CN1CCN(c2cccc(Cl)c2)CC1)C(c1ccccc1)c1ccccc1 (configuration not stated),114%
14,Nc1c(C(=O)Nc2nnc(-c3ccccc3)s2)sc2nc3c(cc12)CCCCC3,109%
15,CCCC(=O)NCCc1c2n(c3ccc(OC)cc13)Cc1ccccc1-2,89.8%
16,CCCCCCCCCCCCCCSCC(=O)O,105%
17,CCCCN1CCC(n2c(=O)[nH]c3ccccc32)CC1,110%
18,CNCC[C@H](Oc1ccc(C(F)(F)F)cc1)c1ccccc1,93.6%
19,C#C[C@]1(O)CC[C@H]2[C@@H]3CCC4=Cc5oncc5C[C@]4(C)[C@H]3CC[C@@]21C,101%
20,c1ccc(C2CN3CCSC3=N2)cc1 (configuration not stated),92.5%
21,CNc1ncnc2c1ncn2[C@@H]1O[C@H](CO)[C@@H](O)[C@H]1O,125%
22,CCC(=O)c1ccc2c(c1)N(CCCN(C)C)c1ccccc1S2,88.8%
